Data on 52 compounds can be found in ChEMBL document CHEMBL4513216, “Probing the Open Global Health Chemical Diversity Library for Multistage-Active Starting Points for Next-Generation Antimalarials” (ACS Infect Dis, 2020).

SMILES strings stand for the structures. Hit rate of the full screen: of about 69,000 compounds, about 8,600 (12%) showed an effect of 50% or more. Only a selection was taken, and strong results are over-represented in it overall.

In the assay the test system is Plasmodium berghei. Put plainly: Screen against P. berghei liver stage (PbLuc), transformed with Luciferase, at 10uM. Format: functional, HepG2. The conditions noted are these: tested at 10 uM.
For the compound `Cc1nccn1-c1ccc(=O)n(CCNC(=O)c2cccs2)n1`, the INHIBITION stood at 18.7%.

With `Cc1cnn(Cc2cc(F)ccc2F)c1NC(=O)C1CCOCC1`, the INHIBITION stood at 72.3%.

On to `CS(=O)(=O)N1C[C@H](C(=O)Nc2cccnc2)[C@@H]2CCO[C@@H]2C1`, for which the INHIBITION was -7.7%. The figure for `Cc1cccc(CN2CCOCC3(CCN(C4CCOCC4)C3)C2)c1` (configuration not stated) is -35.9%; for `COCC(=O)NCC1CCN(Cc2ccsc2)CC1` it is -6.67%; for `Cc1nc2c(C#N)cnn2c(C)c1CCC(=O)N(C)C(C)C(C)C` (configuration not stated) it is 62.8%. Regarding `Cc1nn(C)c2ncnc(N3CCC(O)(CN4CCCC4)CC3)c12`, the INHIBITION was determined as 30%.

Turning to `CN(C)c1cc(CNC(=O)Nc2nncs2)ccn1`, the INHIBITION turned out to be -2.19%. For `CN(C)C(=O)[C@@H]1C[C@@H]2CCN(C3CCOCC3)C[C@@H]2O1`, the INHIBITION was determined as 14.5%. Next, `O=C1CC[C@H]2CN(C3CCOCC3)CC[C@H]2N1CCC1=CCCCC1`: 58.5%. With `CCOc1nc2cnccc2n(CC(=O)Nc2ccccc2OC)c1=O`, the INHIBITION was -1.45%. Next, `CCc1cc(N(C)CCCO)n2nccc2n1`: 19.4%; `CC(C)Oc1ccc(NCc2ccc([S+](C)[O-])cc2)c(F)c1` (configuration not stated): 93.1%; `CC(NC(=O)COCC(F)(F)F)c1nnc2n1CCCCC2` (configuration not stated): -27.8%. `CCC1=N[C@@]2(CC[C@@H]3CN(CC4CC4)C[C@@H]32)C(=O)N1C`: the INHIBITION amounted to 24.5%.

As for `COCC(C)(C#N)NC(=O)c1cn(-c2cccc(Cl)c2F)nn1` (configuration not stated), the INHIBITION turned out to be 55.6%. Consider `O=C(NCc1cccnc1-n1cncn1)c1ccncc1`, for which the INHIBITION was determined as 51.2%. With `COc1ccc2c(c1)CCN2Cc1nc2c(cnn2C)c(=O)[nH]1`, the INHIBITION is reported as 33.8%. In the case of `CCn1ccnc1CN1CCN(CC(O)c2cccc(F)c2)CC1` (configuration not stated), the INHIBITION came out at -94.9%. For `CC(NC(=O)Cn1ccc(=O)n(C)c1=O)c1cc(F)ccc1F` (configuration not stated), the INHIBITION turned out to be -35.7%. Take `c1cnnc(NCC2CN(CC3CCOCC3)CCO2)c1` (configuration not stated): the INHIBITION is recorded as -35.7%. Take `COc1ccc2nc(CNC(=O)C3CC4(CCNCC4)CN3C)[nH]c2c1` (configuration not stated): the INHIBITION turned out to be 18.6%. As to `CNC(=O)C1CCC2(CCN(c3ncc(C)cn3)CC2)CO1` (configuration not stated), the INHIBITION was found to be 11.3%. For `Cc1cnc(CN(C)C2CCN(Cc3nc4ccccc4s3)C2)o1` (configuration not stated), the INHIBITION came to 15.3%. With `CCN1CCN(C2CCN(Cc3nc(C4CC4)no3)CC2)C1=O`, the INHIBITION was 33.8%.

For `O=C(c1cc(=O)c(OCc2ccccc2F)co1)N1CCCC1`, the INHIBITION is recorded as -51.9%.

For `O=C1NC2(Cc3ccccc31)CN(CC1CCCC1)C2`, the INHIBITION was 45.8%. On to `O=C1COc2cc(C(=O)NS(=O)(=O)c3cccc(Cl)c3)ccc2N1`, for which the INHIBITION was 47%. As for `CCC(NC(=O)NCC(=O)Nc1ccc(F)cc1)c1ccncc1` (configuration not stated), the INHIBITION turned out to be 58.3%. `Cc1cnn(CC2CN(CC(=O)Nc3ccncc3)CCO2)c1` (configuration not stated): the INHIBITION was found to be 11.2%.

Turning to `CC(C)c1ncc2c(n1)CN(Cc1nc(-c3cccnc3)no1)CC2`, the INHIBITION is reported as 33.7%. As to `CCOc1ncccc1NC(=O)NC1CCN(S(C)(=O)=O)CC1`, the INHIBITION is reported as 44.8%. As for `CCCc1ncc(C(=O)c2ccc(OC)cc2)n1C`, the INHIBITION came to 0.29%. For the compound `Cc1cs/c(=N\C(=O)Cn2nc(N3CCSCC3)ccc2=O)[nH]1`, the INHIBITION was found to be 10.1%.

On to `CCCc1nnc2sc(C3CCN(C4CCN(C)CC4)CC3)nn12`, for which the INHIBITION came out at 44.8%. On to `NCCc1cccc(CN2CCN(c3cccc(Cl)c3)C(=O)C2)c1`, for which the INHIBITION was 50.5%.

Consider `CCOC(=O)N1CCC(Nc2cc(CC)nc3c(C)c(C)nn23)CC1`, for which the INHIBITION is recorded as -31.4%. For `Cc1nsc(N2CCN(C(=O)Nc3cccc(C#N)c3)CC2)n1`, the INHIBITION is on record as 37.2%.

As for `CN(C)c1nccc(NCc2cc(-c3cccs3)n[nH]2)n1`, the INHIBITION was determined as 18.9%.

As to `Cc1nc(C2CCN(Cc3ncc[nH]3)CC2)no1`, the INHIBITION worked out at 20.8%. On to `CC(CC(=O)c1ccco1)NC(=O)c1ccccn1` (configuration not stated), for which the INHIBITION turned out to be 42.1%. Next, `O=C(NCC1CC1)C1CCC2(CCN(C(=O)c3ccco3)CC2)O1` (configuration not stated): -25.8%; `Cn1ccc(CN2CCC(NC(=O)C3CCCCC3)CC2)cc1=O`: 5.907%; `Cc1cc(CN2CCN(C(=O)NCc3cccs3)CC2)on1`: 14.1%.

In the case of `CC(C)(C)CC(=O)N1CCc2sccc2C1`, the INHIBITION was -46.6%. For the compound `CC(C)N1CCCC2(CCN(C(=O)COCC(F)(F)C(F)F)C2)C1=O` (configuration not stated), the INHIBITION is 50.2%. For `COCCN1C(=O)[C@]2(CC[C@@H]3CN(C(=O)NC4CCCC4)C[C@@H]32)N=C1C`, the INHIBITION is recorded as 20.2%. Regarding `COc1ccc(C(O)CNC(=O)NCCc2csc(C)n2)cc1` (configuration not stated), the INHIBITION was 44.1%. For the compound `Cc1ccc(F)c(C(=O)NC2CCC(N3C(=O)CCC3=O)CC2)c1` (configuration not stated), the INHIBITION is reported as -35%. `Cc1ccc(CN2C[C@@H](c3ccccc3)[C@@]3(CCNC3=O)C2)o1`: the INHIBITION is reported as -2.46%.

On to `Cc1ccccc1OCCCC(=O)NC(C)c1nnc2n1CCC2` (configuration not stated), for which the INHIBITION is recorded as -24.2%. `O=C([C@H]1COC[C@H]2CN(CC3CCC3)C[C@H]21)N1CCOCC1`: the INHIBITION is 24.6%.
